Reference: PubChem BioAssay AID2314 (National Center for Advancing Translational Sciences (NCATS), 2010)
Hit rate of the full screen: of about 300,000 compounds, about 37,000 (12%) were called active. The full list was thinned out, with actives kept by preference. Values without a mark were called inactive. Rule as the data show it: active = max response mostly above about 13% (no sharp cut-off); inactive = mostly below about 14%.

Assay: Cycloheximide Counterscreen for Small Molecule Inhibitors of Shiga Toxin; also: read at 38.3 µM for the half of the compounds with a filed dose; 0% is about no effect
Settings: cell reporter, cycloheximide protein synthesis inhibition counterscreen; hits give high values

Compared with `COCCN(C(=O)CCC(=O)Nc1nccs1)C(C(=O)NCCC(C)C)c1ccc(F)cc1` (stereo not drawn), `CCn1c(SCC(=O)Nc2nc(C)cs2)nnc1C(C)NC(=O)c1ccccc1` (stereo not drawn) is higher in max response: -2.06% for the first, 1.33% for the second.

Compared with `CCOC(=O)c1c(-c2ccc(-c3ccccc3)cc2)csc1NC(=O)CCC(=O)O`, `CCOC(=O)C1=C(c2ccc(OC)cc2)C(=O)c2ccccc2C1=O` is higher in max response: -2.27% for the first, 1.07% for the second.

Going from `CCc1cccc(CC)c1NC(=S)Nc1ccc2cn[nH]c2c1` to `Cc1cccc(NC(=S)Nc2ccc3cn[nH]c3c2)c1`, the max response rises from -0.951% to 7.4%.

Compared with `Cc1cccc(NC(=S)Nc2ccc(Cl)c(Cl)c2)c1`, `CC(=O)c1cccc(NC(=O)c2ccncc2)c1` is higher in max response: -1.87% for the first, 7.01% for the second.

Compared with `Cc1csc(NC(=O)c2ccc(-c3ccc(Cl)cc3Cl)o2)n1`, `Cc1ccc2cc(CCNC(=O)c3c(-c4ccccc4Cl)noc3C)c(=O)[nH]c2c1` is lower in max response: 11.3% for the first, -3.51% for the second.

Compared with `Cc1cc(=O)oc2cc(OCC3CC(c4ccccc4Cl)=NO3)ccc12` (stereo not drawn), `COCc1cc(=O)oc2cc(NS(=O)(=O)c3ccc(C)cc3)ccc12` is lower in max response: 13.7% for the first, 2.21% for the second.

First: Cc1ccc(NC2CCCN(C(=O)CCC3(C)CC3)C2)cc1C (stereo not drawn)
Second: Cc1cccc(NC(=O)C2CCN(C(=O)NC3CCCCC3)CC2)c1
The max response of the first is higher: 10.8% for the first, -6.02% for the second.

First: Cc1nc2ccc(C(=O)N(C)CC3CCCN(CCc4ccc(Cl)cc4)C3)cc2[nH]1 (stereo not drawn)
Second: Cc1c2cnn(CC(=O)NCc3ccccn3)c(=O)c2c(C)n1Cc1ccc(Cl)cc1
The max response of the first is higher: -2.66% for the first, -3.5% for the second.

Compared with `C=CCNC(=S)N1CCN(CCN=Cc2c(C)[nH]n(-c3ccc([N+](=O)[O-])cc3)c2=O)CC1`, `Cc1ccc(CN2CCC(n3nccc3NC(=O)CCCc3ccccc3)CC2)o1` is higher in max response: -1.17% for the first, 2.06% for the second.

Compared with `CCO[C@H]1OC(C(=O)Nc2ccccc2)=C[C@@H](C2CC2)[C@@H]1CCCO`, `COc1cc(CN2CCC(n3nccc3NC(=O)CCCc3ccccc3)CC2)ccc1O` is lower in max response: -1.4% for the first, -1.56% for the second.

First: C[C@]1(C(=O)NCCc2c[nH]c3ccccc23)C=C[C@@H](Cc2ccccc2)N1C(=O)c1ccccc1
Second: CC(C)(C)N(Cc1ccccc1)C(=O)COC(=O)CCc1c[nH]c2ccccc12
The max response of the first is higher: 11.9% for the first, -0.22% for the second.

Compared with `Cc1ccc(N2C(=O)C3C(c4ccccc4)(C2=O)C3(c2ccccc2)c2ccccc2)cc1` (stereo not drawn), `COc1ccc(N2C(=O)C3C(C2=O)C(C(=O)c2ccccc2)N2CCCC32)cc1` (stereo not drawn) is higher in max response: -4.14% for the first, 2.35% for the second.

First: c1ccc(-c2cc(-c3nnc4sc(-c5ccccn5)nn34)[nH]n2)cc1
Second: COc1cc(-c2nn3c(-c4cccc(C)c4)nnc3s2)cc(OC)c1OC
The max response of the first is higher: 5.86% for the first, -2.72% for the second.

Going from `COc1ccc(N(Cc2cc3cc(OC)ccc3[nH]c2=O)S(C)(=O)=O)cc1` to `CCC(=O)N(Cc1cc2cc(OC)ccc2[nH]c1=O)c1ccccc1C`, the max response rises from -1.64% to -0.76%.

Compared with `CC(=O)c1ccc(S(=O)(=O)N2CCC(Oc3ccc(-n4cnnn4)cc3)CC2)cc1`, `COc1ccc(/C=N/NS(=O)(=O)c2ccc(NC(C)=O)cc2)cc1` is higher in max response: -8.92% for the first, -2.62% for the second.

Compared with `N#Cc1c(Cl)nc(-c2cccnc2)nc1-c1ccccc1`, `CCCNC(=O)CSc1nc(Cc2ccccc2)nc2ccccc12` is lower in max response: -2.59% for the first, -5% for the second.

Going from `S=C(Nc1cccnc1)Nc1ccccn1` to `COc1ccc(C=Nc2cccc3ncccc23)cc1`, the max response rises from -1.56% to 5.61%.

Going from `CCOC(=O)c1cnc(-n2nc(C)cc2C)nc1NNc1cc(C)nc(-c2ccccc2)n1` to `COc1ccc(C)cc1Nc1nc(-c2c(C)[nH]c3ccccc23)cs1`, the max response rises from -1.88% to 11.4%.

First: COc1ccc(/C=N/Nc2nc(-c3ccc(C)cc3)c(C#N)c(=O)[nH]2)cc1
Second: COc1ccc(/C=N/OCC(=O)N(Cc2ccccc2)c2ccccc2C(=O)O)cc1
The max response of the first is lower: -2.53% for the first, -1.3% for the second.

Compared with `CCOC(=O)Cc1csc(SCc2cc(=O)oc3cc(O)ccc23)n1`, `CCC(C(=O)OC)n1cnc2scc(-c3ccc(C)cc3)c2c1=O` (stereo not drawn) is higher in max response: -1.72% for the first, 0.506% for the second.

First: CCn1c(-c2cc(OC)ccc2OC)csc1=Nc1c(C)n(C)n(-c2ccccc2)c1=O
Second: COc1ccc(CN2CCC(n3nccc3NC(=O)CCCc3ccccc3)CC2)cc1C
The max response of the first is higher: -0.97% for the first, -6.15% for the second.

First: CCn1cc(CN2CCC(n3nccc3NC(=O)CCCc3ccccc3)CC2)c(C)n1
Second: O=C(NCc1ccccc1Cl)c1ccc2c(=O)n(CC3CCCO3)c(=S)[nH]c2c1 (stereo not drawn)
The max response of the first is lower: -2.15% for the first, -1.12% for the second.

Compared with `CCCC[C@@H]1CN=C(N)N1CCc1cc(C(F)(F)F)cc(C(F)(F)F)c1`, `CC[C@H](C)[C@H](NC(=O)[C@H](CCCNC(=N)N)NC(=O)[C@H](CCCNC(=N)N)NC(=O)[C@H](CC(C)C)NC(=O)[C@H](Cc1ccccc1)NC(=O)CNC(=O)CNC(=O)[C@@H](N)Cc1ccc(O)cc1)C(=O)N[C@@H](CCCNC(=N)N)C(=O)N1CCC[C@H]1C(=O)N[C@@H](CCCCN)C(=O)N[C@@H](CC(C)C)C(=O)N[C@@H](CCCCN)C(=O)N[C@@H](Cc1c[nH]c2ccccc12)C(=O)N[C@@H](CC(=O)O)C(=O)N[C@@H](CC(N)=O)C(=O)N[C@@H](CCC(N)=O)C(=O)O` is higher in max response: -4.84% for the first, -3.93% for the second.

With `CCOC(=O)c1c(-c2ccc(C)cc2)csc1/N=C(\C)C1=C(O)c2ccccc2C1=O` the max response was 11.2% (active).
For `S=C(Nc1cccc(Cl)c1)Nc1ccc2cn[nH]c2c1`, the max response was 24.8% (active).
In the case of `CC(=O)Nc1cccc(C(=O)Nc2nc(C)cs2)c1`, the max response is reported as 27.2% (active).
In the case of `Cc1csc(NC(=S)Nc2cccc(Cl)c2)n1`, the max response is reported as 41.1% (active).
In the case of `CCOc1cccc(-c2nn3c(-c4ccccn4)nnc3s2)c1`, the max response is reported as 22.6% (active).
For `COc1ccc2[nH]c(=O)c(CNc3ccc(C)c(C)c3)cc2c1`, the max response was 15% (active).
In the case of `COc1ccc(/C=N/Nc2ccccc2C(=O)O)cc1`, the max response is reported as 38.9% (active).
For `COc1ccc(/C=N/Nc2nc3ccccc3c(=O)[nH]2)cc1`, the max response was 43.2% (active).
In the case of `Cc1ccc2c(CSc3nncs3)cc(=O)oc2c1`, the max response is reported as 26.8% (active).
For `CN=c1scc(-c2cc(OC)ccc2OC)n1/N=C/c1c(C)[nH]c2ccccc12`, the max response was 15.1% (active).
In the case of `CC(=O)NCC(=O)N1CCC(n2nccc2NC(=O)CCCc2ccccc2)CC1`, the max response is reported as 26.3% (active).
In the case of `CC(=O)N[C@@H](C)C(=O)N1CCC(n2nccc2NC(=O)CCCc2ccccc2)CC1`, the max response is reported as 24.6% (active).
